Screens from PubChem.
BoNT-A LC inh2 – inhibitors of Botulinum neurotoxin A light chain protease | AID 588499 | inhibition, % at 10 µM | multiplex microsphere protease substrate cleavage, flow cytometry | 360,000 compounds, 0.17% hits
BoNT-F LC inh – blocks Botulinum neurotoxin F light chain protease | Multiplex microsphere protease cleavage assay, flow cytometry | inhibition, % at 10 µM | 360,000 compounds, 0.22% hits; in the data active means inhibition above about 35%, passing the limit was not always enough; inconclusive means no clear call, values can overlap the other calls
Anthrax LF inh2 – anthrax lethal factor protease inhibition; P15917; multiplex microsphere protease cleavage assay, LF; inhibition, % at 10 µM; 360,000 compounds, 0.12% hits; AID 588501
Target sequence (P15917 whole entry, looked up): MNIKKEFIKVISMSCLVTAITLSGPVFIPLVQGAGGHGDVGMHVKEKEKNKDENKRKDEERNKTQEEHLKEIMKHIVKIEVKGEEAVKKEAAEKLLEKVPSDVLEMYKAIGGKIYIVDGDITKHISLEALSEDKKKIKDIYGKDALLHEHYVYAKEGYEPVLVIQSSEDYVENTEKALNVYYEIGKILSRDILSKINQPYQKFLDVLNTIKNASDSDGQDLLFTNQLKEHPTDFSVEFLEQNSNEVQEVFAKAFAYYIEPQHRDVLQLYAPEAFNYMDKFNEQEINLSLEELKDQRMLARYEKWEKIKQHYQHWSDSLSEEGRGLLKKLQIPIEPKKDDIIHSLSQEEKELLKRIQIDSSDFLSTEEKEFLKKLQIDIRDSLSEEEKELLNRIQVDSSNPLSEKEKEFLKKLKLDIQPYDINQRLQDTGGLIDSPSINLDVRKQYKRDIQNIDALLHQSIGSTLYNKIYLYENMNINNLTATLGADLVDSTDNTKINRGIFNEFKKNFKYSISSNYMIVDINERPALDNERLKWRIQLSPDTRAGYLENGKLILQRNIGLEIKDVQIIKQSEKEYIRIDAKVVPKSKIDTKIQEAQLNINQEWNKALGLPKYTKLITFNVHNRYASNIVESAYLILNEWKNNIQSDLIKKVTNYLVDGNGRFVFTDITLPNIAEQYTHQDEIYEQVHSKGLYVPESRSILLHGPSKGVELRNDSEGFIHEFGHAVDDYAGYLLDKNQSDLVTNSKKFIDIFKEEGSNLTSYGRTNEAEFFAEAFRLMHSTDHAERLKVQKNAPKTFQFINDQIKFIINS
Bead autofluor – counter-screen for toxin protease inhibitors: compound fluorescence; compound autofluorescence counterscreen, microsphere flow cytometry; hits give high values; fluorescence intensity (no concentration beside the values); 360,000 compounds, 3.1% hits; in the data active means fluorescence intensity above about 16000; inconclusive means no clear call, values can overlap the other calls
BoNTA LC inh 2 – inhibitors of botulinum neurotoxin A light chain protease | 150 compounds, 10% hits | shares compounds with BoNT-A LC inh2 | multiplex microsphere protease cleavage assay, flow cytometry | inhibition, % at 10 µM; in the data active means inhibition above about 24%
Anthrax LF CP2 – blocks anthrax lethal factor protease. 150 compounds, 7% hits. multiplex microsphere protease cleavage assay. shares compounds with BoNT-A LC inh2. inhibition, % at 10 µM. AID 602327; in the data active means inhibition above about 25%
BoNT-F LC CP2 – inhibitors of botulinum neurotoxin F light chain protease; shares compounds with BoNT-A LC inh2; multiplex microsphere protease cleavage assay, flow cytometry; inhibition, % at 10 µM; 150 compounds, 7% hits; AID 602336; in the data active means inhibition above about 25%
Large screens that a line does not name were inactive (follow-up assays come after a bar, where shown). A selection: hits, their analogues and other compounds. The true share with any hit is near 3.5%. Unless noted, no stated cut-off is given here; in the data, active means inhibition above about 30%; inconclusive means no clear call, values can overlap the other calls; inactive means below that.

Cc1cc2ccccc2n1CCNC(=O)C(C)Oc1ccccc1 (stereo not drawn)	BoNT-A LC inh2 79 | BoNTA LC inh 2 inactive | Anthrax LF CP2 inactive | BoNT-F LC CP2 inactive
O=C(OCC(=O)c1c[nH]c2ccccc12)c1cc(Br)ccc1O	none | BoNTA LC inh 2 inactive | Anthrax LF CP2 inactive | BoNT-F LC CP2 inactive
COc1ccc(C(=O)OCC(=O)c2c[nH]c3ccccc23)cc1OC	BoNT-A LC inh2 37, Anthrax LF inh2 39 | BoNTA LC inh 2 28 | Anthrax LF CP2 inactive | BoNT-F LC CP2 inactive
COc1ccccc1Cc1c(-c2ccc(C)cc2)nc2cc(C)c(Br)c(C)n12	none | BoNTA LC inh 2 inactive | Anthrax LF CP2 inactive | BoNT-F LC CP2 inactive
Cc1ccc(C(=O)OCC(=O)c2c[nH]c3ccccc23)cc1	none | BoNTA LC inh 2 inactive | Anthrax LF CP2 inactive | BoNT-F LC CP2 inactive
Cc1ccc(N2C(=O)C(c3c(C)[nH]n(-c4ccccc4)c3=O)(C(F)(F)F)C3=C2CC(C)(C)CC3=O)cc1 (stereo not drawn)	none
Cc1cc(C)c(S(=O)(=O)NCCn2c(C)cc3ccccc32)c(C)c1	BoNT-A LC inh2 42 | BoNTA LC inh 2 inactive | Anthrax LF CP2 inactive | BoNT-F LC CP2 inactive
O=C(COc1ccc(C(=S)N2CCOCC2)cc1)N1CCOCC1	none
CC(C)Cc1ccc(C(C)C(=O)OCC(=O)c2c[nH]c3ccccc23)cc1 (stereo not drawn)	none | BoNTA LC inh 2 inactive | Anthrax LF CP2 inactive | BoNT-F LC CP2 inactive
COc1cccc2cc(C(=O)N3CCCCC3C)c(=O)oc12 (stereo not drawn)	none
Cc1cc2ccccc2n1CCNC(=O)c1ccc(S(=O)(=O)N2CCCCC2)cc1	BoNT-A LC inh2 59 | BoNTA LC inh 2 53 | Anthrax LF CP2 inactive | BoNT-F LC CP2 inactive
COc1cc(N(C)C)ccc1C=c1c2ccccc2n2c1cc(-c1ccccc1)[n+]2C	BoNT-A LC inh2 56 | BoNTA LC inh 2 30 | Anthrax LF CP2 inactive | BoNT-F LC CP2 inactive
Cc1cc(NC(=O)c2cccc(Cl)c2)n[nH]1	none
COc1ccccc1Cc1c(-c2ccc(F)cc2)nc2cc(C)c(Br)c(C)n12	none | BoNTA LC inh 2 25 | Anthrax LF CP2 inactive | BoNT-F LC CP2 inactive
COc1cccc(/C=C/C(=O)c2cccc([N+](=O)[O-])c2)c1OC	none
CCOC(=O)C(CC)n1cnc2c(nnn2-c2ccc(F)cc2)c1=O (stereo not drawn)	none
Cc1cc2nc(-c3cccc(Br)c3)c(Cc3cccc(Cl)c3)n2c(C)c1Br	none | BoNTA LC inh 2 inactive | Anthrax LF CP2 inactive | BoNT-F LC CP2 45
Cn1ccc2c(-c3cccnc3)cc3c(c21)C1CCC3C1 (stereo not drawn)	none | BoNTA LC inh 2 inactive | Anthrax LF CP2 inactive | BoNT-F LC CP2 inactive
CCCCC(=O)N1CCCC(c2nc3c(nnn3Cc3cc(C)ccc3C)c(=O)[nH]2)C1 (stereo not drawn)	none
O=C(NC(NC(=S)N1CCOCC1)C(Cl)(Cl)Cl)c1ccc(Cl)cc1 (stereo not drawn)	none
CC1CCC2(CC1)NC(=O)N(CC(=O)NCCc1ccc(F)cc1)C2=O (stereo not drawn)	none
COc1ccc(-c2cc3c(c4c2ccn4C)C2CCC3C2)cc1OC (stereo not drawn)	none | BoNTA LC inh 2 inactive | Anthrax LF CP2 inactive | BoNT-F LC CP2 inactive
COc1ccccc1C(=O)NC(=O)COC(=O)CNC(=O)c1ccc(Cl)cc1Cl	none
Cc1cc(C)c(S(=O)(=O)NCCCn2ccnc2)c(C)c1	none
COc1ccc(C2CC(c3ccc(C)cc3)=NN2C(=O)CCC(=O)O)cc1OC (stereo not drawn)	none
Cc1cc2ccccc2n1CCNC(=O)C(C)C	BoNT-A LC inh2 80, Anthrax LF inh2 60 | BoNTA LC inh 2 29 | Anthrax LF CP2 34 | BoNT-F LC CP2 inactive
C=CCn1c(-c2cccn(Cc3ccc(Cl)cc3)c2=O)n[nH]c1=S	none
Cc1cc2ccccc2n1CCNC(=O)Cc1ccccc1	BoNT-A LC inh2 72 | BoNTA LC inh 2 24 | Anthrax LF CP2 30 | BoNT-F LC CP2 inactive
COc1ccccc1Cc1c(-c2ccccc2)nc2cc(C)c(Br)c(C)n12	none | BoNTA LC inh 2 inactive | Anthrax LF CP2 inactive | BoNT-F LC CP2 inactive
CCOc1ccc(C(=O)NC(C)CCc2ccccc2)cc1 (stereo not drawn)	none
O=C(COc1ccccc1)OCC(=O)c1c[nH]c2ccccc12	none | BoNTA LC inh 2 inactive | Anthrax LF CP2 inactive | BoNT-F LC CP2 inactive
CCNS(=O)(=O)c1ccc(Br)c(C(=O)OC(C)C(=O)NCC2CCCCC2)c1 (stereo not drawn)	none
COc1cc(Cl)ccc1OCc1cc(C(=O)N(C)CC2CCCCO2)no1 (stereo not drawn)	none
